High-throughput results deposited in PubChem BioAssay by National Center for Advancing Translational Sciences (NCATS).
A selection: hits, their analogues and other compounds. The true share with any hit is near 1.8%.
VDR inhibitor: inhibitors of human vitamin D receptor; 400,000 tested, 0.93% active; Potency, µM, inactives show max response, negative = inhibition, actives largely listed as inhibitors; AID 504847; VDR-SRC2-3 peptide fluorescence polarization, 2 h; also: % is scaled to controls: 0 for no effect and ±100 for the full control effect
Target sequence (P11473 whole entry, looked up): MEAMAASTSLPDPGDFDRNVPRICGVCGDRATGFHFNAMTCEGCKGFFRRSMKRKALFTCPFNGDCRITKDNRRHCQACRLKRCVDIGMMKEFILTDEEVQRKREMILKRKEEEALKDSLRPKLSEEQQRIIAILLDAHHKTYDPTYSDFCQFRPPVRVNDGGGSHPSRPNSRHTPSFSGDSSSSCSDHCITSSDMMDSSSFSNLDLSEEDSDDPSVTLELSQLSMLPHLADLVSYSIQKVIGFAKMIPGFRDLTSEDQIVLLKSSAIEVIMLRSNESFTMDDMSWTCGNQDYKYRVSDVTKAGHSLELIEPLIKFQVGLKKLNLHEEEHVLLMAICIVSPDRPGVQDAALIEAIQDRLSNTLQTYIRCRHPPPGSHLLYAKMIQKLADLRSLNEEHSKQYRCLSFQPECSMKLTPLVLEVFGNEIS
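The screen uses fluorescence polarization to detect compounds that interfere with recruitment of the SRC2-3 coactivator peptide to VDR; plates are read after 2 h at room temperature.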
Vif-A3F inh: blocks the Vif interaction with APOBEC3F; HeLa A3F-eYFP + Vif (tagged APOBEC3F with the HIV-1 protein that degrades it), YFP fluorescence increase; Potency, µM (titrated, usually from 46.1 µM), for inactives: at the top dose activity, negative = active; 390,000 tested, 0.2% active; also: % of control where 0% means no effect; nearly all actives have a fitted effect of over 65% in size
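Fluorescence increase (Ex 488/Em 500-530) after overnight compound treatment at 37 deg C flags inhibition of Vif-driven A3F-eYFP loss in stable HeLa A3F-eYFP/Vif cells seeded overnight beforehand.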
Vif-A3G inh: Vif-A3G binding inhibition; Q9HC16; HeLa A3G-eYFP + Vif (tagged APOBEC3G with the HIV-1 protein that degrades it), YFP fluorescence, overnight; Potency, µM (top dose mostly 46.1 µM), for the others: top-dose activity, negative = active, usual class: inhibitors; 410,000 tested, 0.076% active; also: % is scaled to controls: 0 for no effect and ±100 for the full control effect; nearly all actives have a fitted effect of over 60% in size
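HeLa cells stably expressing Vif and C-terminally eYFP-tagged A3G, seeded overnight at 37 deg C, then exposed to compound by pintool overnight at 37 deg C. Rise in yellow fluorescence (Ex 488/Em 500-530, Acumen) marks blocked Vif-driven A3G degradation.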
rTrxR1 inhibitor: blocks rat thioredoxin reductase 1. O89049. recombinant rTrxR1, NADPH fluorescence consumption, selenite substrate. Potency, µM (top dose mostly 114 µM), for the others: at the highest dose activity change, negative = inhibition, usual class: inhibitors. 390,000 tested, 1% active. AID 588453; also: % is scaled to controls: 0 for no effect and ±100 for the full control effect; nearly all actives have a fitted effect of over 65% in size
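Rat TrxR1 (90 nM in the dispensed reagent) was pre-reduced with 400 uM NADPH for 5 min at room temperature, then incubated with compound for 15 min. After 400 uM selenite was added, NADPH fluorescence (Ex 340/Em 450 nm) was followed for 8 min.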
TrxR1 substrate: is turned over as a substrate by rat TrxR1; O89049; purified TrxR1 substrate turnover, NADPH consumption readout; Potency, µM (series often up to 114 µM), for the others: at the top dose activity change, negative = substrate turnover; 390,000 tested, 0.01% active; AID 588456; also: % is scaled to controls: 0 for no effect and ±100 for the full control effect; nearly all actives have a fitted effect of over 50% in size
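Rat TrxR1, dispensed at 90 nM, was prereduced with 400 uM NADPH (final) for 5 min at ~22 deg C, then incubated with compound 15 min before 400 uM selenite. A first-read NADPH fluorescence drop versus no-compound background flagged substrates.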
An asterisk follows results filed as active; u = inconclusive; x = not tested or not shown; [ ] = remark or other dose. Calls follow the shape of the dose curve; as a rule, active = well fitted curve in the direction sought with a large enough effect; inconclusive = small, poorly fitted or top-dose-only effect, or another doubt; inactive = no such curve, though single readings can be large; an effect the other way counts as inactive or inconclusive. Potency is read from the fitted curve at half-maximal effect.

SMILES	VDR inhibitor	Vif-A3F inh	Vif-A3G inh	rTrxR1 inhibitor	TrxR1 substrate
COCCn1c(C)cc(O)c(C(c2ccccc2OC)N2CCN(c3ccccc3)CC2)c1=O (centres undefined)	-1%	7%	-2%	u	6%[57.1 µM]
CCN1C(=O)/C(=C/C=C2/Sc3ccccc3N2CCO)SC1=S	u	-30%	-11%	26%[57.1 µM]	2%[57.1 µM]
CC(=O)N(Cc1c(C)nn(-c2ccccc2)c1Cl)c1ccc(Cl)cc1	-12%	x	0%	-7%	-12%
C=CCN1C(=O)/C(=c2\sc3nc(=O)c(Cc4ccccc4Cl)nn3c2=O)c2ccccc21	35µM*	-3%	-1%	u	-24%[57.1 µM]
CN(C)c1ccc(/C=C2\C=Cc3ccccc32)cc1F	x	x	-1%	-2%	-4%
CN(C(=O)CCc1ccccc1F)C1CCCN(Cc2ccccc2F)C1 (centres undefined)	35µM*	-1%	-1%	-13%[57.1 µM]	7%[57.1 µM]
O=C1c2ccccc2NC(c2cc(Br)c3c(c2)OCO3)N1Cc1ccco1 (centres undefined)	-19%	x	0%	23%	37%
c1coc(C2=Nc3cccc4cccc(c34)N2)c1	4%	-4%	-3%	35µM*	-7%
O=C(O)CC(C(=O)O)N1C(=O)/C(=C/C=C/c2ccco2)SC1=S (centres undefined)	67%	3%	0%	20µM*	-26%
COc1ccc(C(=O)C[n+]2cccc3cc(Cl)ccc32)cc1	x	x	u	19%	-4%
CCOc1ccc(/C=C/c2ccnc3ccccc23)cc1OCC	x	x	-21%	7%	3%
COc1ccc2ccccc2c1C1CC(=O)N2CN(Cc3ccco3)CSC2=C1C#N (centres undefined)	u	-3%	-9%	u	-11%
CC(=O)Nc1ccc(/C=C2\C=Cc3ccccc32)cc1	x	x	-5%	u	-3%
CCSc1nc(O)cc(=O)[nH]1	-6%	0%	5%	-2%[57.1 µM]	5%[57.1 µM]
CCc1cccc(NC(=O)c2ccc(CNS(=O)(=O)c3ccc4c(c3)C(C)(C)C(=O)N4C)cc2)c1	6%	-1%	-4%	20%	8%
CCCN(CCC)c1nc(N)nc(C#N)n1	u	x	-3%	19%[0.0914 µM]	-4%
COc1cccc(CN(C(=O)c2oc3cc(C)ccc3c2C)C2CCS(=O)(=O)C2)c1 (centres undefined)	3%	3%	2%	8%	-7%
CC1=NN(c2nc(-c3ccc(C)cc3)cs2)C(=O)C1N=Nc1cccc(O)c1 (centres undefined)	79µM*	5%	0%	8%[57.1 µM]	3%[57.1 µM]
O=C1c2ccccc2-n2c1nc1ccccc1c2=O	-11%	5%	-4%	4%	-4%
COc1cc(OC)c(/C=C/c2ccc3ccccc3[n+]2C)c(OC)c1	x	x	u	17%	-14%
COc1cc2nc(N3CCOCC3)nc(NC3CCN(C)CC3)c2cc1OC	x	x	x	-2%	190%
COc1ccc(C)cc1N(C)C(=O)c1sc2nc3n(c(=O)c2c1C)CCCCC3	-4%	0%	-7%	79µM*	-4%
O=C(CN1CCN(C(=O)c2ccco2)CC1)NCc1ccc(Cl)cc1	-5%	1%	3%	14µM*	10%
CN(C)S(=O)(=O)c1cccc(NC(=O)COC(=O)c2ccc3ccccc3n2)c1	-7%	8%	-7%	2%	0%
CC(C)NC(=O)CSc1cn(CC(=O)N2CCCCCC2)c2ccccc12	1%	-8%	3%	13%	1%
SMILES	VDR inhibitor	Vif-A3F inh	Vif-A3G inh	rTrxR1 inhibitor	TrxR1 substrate
C=CCC(Nc1ccccc1)C12C=CC(O1)C(C(=O)OC)=C2C(=O)OC (centres undefined)	u	2%	u	7.9µM*	-2%
Cc1ccc(S(=O)(=O)c2nc(-c3ccccc3)oc2N2CCN(c3ccccc3)CC2)cc1	0%	7%	1%	23%	8%
COc1cccc(N2CCN(Cc3nc4ccccc4c(=O)[nH]3)CC2)c1	2%	1%	1%	-1%[57.1 µM]	6%[57.1 µM]
CCN(CC)CCOCCOC(=O)C(CC)(CC)c1ccccc1 (tested in a mixture with another compound)	0%	x	x	x	x
CCOC(=O)Cc1csc(-n2sc3ccccc3c2=O)n1	16µM*	-11%	-2%	43%	-3%
Cc1ccc(S(=O)(=O)Cc2cc(F)c([N+](=O)[O-])cc2[N+](=O)[O-])cc1	-8%	2%	-28%	18µM*	-1%
C=C1C(=O)C2=CC1CCC(=O)C1(C)CCC(OC(C)=O)C(C)(C)C1CC2O (centres undefined)	u	-8%	u	50µM*	1%
NC(=O)c1sc2nc3c(c(-c4ccco4)c2c1N)CCCC3	7%	-7%	4%	9%	4%
c1ccc(OCCn2c(-c3ccco3)nc3ccccc32)cc1	-17%	4%	0%	14µM*	13%
O=C(O)CCCn1cc(NC(=O)COc2ccccc2)cn1	2%	-3%	2%	34%	6%
Nc1c(C(=O)N/N=C/c2ccccc2Cl)oc2nc(-c3ccccc3)cc(-c3ccco3)c12	18%	7.1µM*	u	5%[57.1 µM]	-5%
NNC(=O)c1[nH]c2ccc(Cl)cc2c1-c1ccccc1	79µM*	-8%	u	10%[57.1 µM]	3%[57.1 µM]
O=C(COC(=O)/C=C/c1ccccc1)NCc1cccs1	10%	0%	4%	30%	4%
COc1ccc2nc(-c3ccco3)c(-c3ccco3)nc2c1	u	0%	1%	8.9µM*	28%
COc1ccc(C(=O)CSc2nnc(-c3cnccn3)n2Cc2ccco2)cc1	16%	-5%	0%	u	15%
CC(C)CCCC(C)C1CC(=O)C2=C3CCC4CC(O)CCC4(C)C3CCC21C (centres undefined)	5%	x	x	x	x
COc1ccc(NC(=O)CSc2nc(-c3cccs3)cc(C(F)(F)F)n2)cc1OC	5%	-8%	-3%	22%[57.1 µM]	-2%[57.1 µM]
COCCn1c(=O)c(-c2cc(F)cc(F)c2)nc2cnc(N3CCN(C)CC3)nc21	-4%	x	x	x	x
CC(C)(C)c1cc(C(=S)N2CCN(CCO)CC2)cc(C(C)(C)C)c1O	40µM*	-22%	0%	-7%	7%
Cc1ccc(C(C[N+](=O)[O-])c2c(C)[nH]n(-c3ccccc3)c2=O)cc1 (centres undefined)	45µM*	-13%	-19%	u	-5%
Cc1ccc(S(=O)(=O)N2CCN(c3nc(-c4cccnc4)nc4ccccc34)CC2)cc1	-9%	x	x	-29%	3%
CC(C)C(=O)Nc1nnc(NC(=S)Nc2ccccc2)s1	-6%	u	1%	10µM*	2%[57.1 µM]
O=C(C[n+]1cccc2cc(Cl)ccc21)c1ccc(I)cc1	x	x	u	2%	-2%
COCCN=C1Sc2nc3ccc(C)cc3cc2CN1Cc1cccs1	-15%	-8%	-4%	-48%	-14%[57.1 µM]
Cc1c(C(=O)OC/C(O)=C(\C#N)c2nc3ccccc3[nH]2)oc2ccccc12	-9%	22µM*	u	4%	2%
